# Source: PubChem (Broad Institute)
# Tgondii IFNg – T. gondii growth inhibition with IFN-gamma, primary screen, cell-based; activity change, negative = inhibition, % (test concentration not listed); actives 3.8% (n = 69,000); Toxoplasma gondii growth in IFN-gamma-treated host cells; stronger effect = lower value; in the data active means activity change below about -70%, passing the limit was not always enough;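 further: host cells are HeLa cells infected with Toxoplasma gondii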
# A number is an active result; i = inactive; ! = not active in a repeat. Many of the other results were omitted from the sample, so hits are more common in it than they were.
SMILES,Tgondii IFNg
COc1cccc(CCNC(=O)c2cc3c(c4ccccc4n3C(C)C)n2S(C)(=O)=O)c1,i
CN(C)c1ccc(CNC(=O)Cn2ncc3c(N4CCCCC4)ncnc32)cc1,i
COC(=O)c1sc2ccccc2c1OC(=O)c1cccnc1Oc1ccccc1,i
O=S(=O)(c1ccc(F)cc1)N1CCCc2ccccc21,i
CN(C)C(=O)NC1C(NC(=O)N(C)C)N(C)C(=O)N1C (configuration not stated),i
CSc1cccc(NC(=O)Cn2c(=O)ccc3cc(S(=O)(=O)N4CCC(C)CC4)ccc32)c1,i
Cc1nc(NCC2CC2)nc2c1COCC21CCN(Cc2cccnc2)C1 (configuration not stated),i
Cc1cc(C)n(Cc2c(C(=O)NCc3ccc(CN4CCOCC4)cc3)noc2C)n1,i
COc1ccccc1C1CCCN1C(=O)c1cn(-c2ccccc2)nn1 (configuration not stated),i
Cc1cccc(Nc2nc(C(=O)NC3CCCC3)nc3ccccc23)c1,i
CC12CCC3c4ccc(O)cc4CCC3C1C[C@H](O)[C@@H]2O (some centres not stated),i
O=C1CCc2cc(NC(=O)C3CCC3)ccc2N1,i
CCc1ccc(C(=O)Nc2ccc(-c3nc(Cn4cccn4)c(C)o3)cc2)cc1,i
Cc1oc(C2CCN(S(=O)(=O)c3ccc(C#N)cc3)CC2)nc1C(=O)N(C)C,i
O=C(c1cccc(F)c1)N1CCC2(CC(Oc3cccnc3)CO2)C1 (configuration not stated),i
COc1ncc(-c2cc(NCCN(C)C)nc3[nH]ccc23)c(OC)n1,i
CC1(C)CCc2cc(-c3ccn(C(=O)c4ccc(Cl)cc4)n3)ccc2O1,i
O=C(Nc1cccc(Cl)c1)c1c(O)c2cccnc2n(-c2cccc(F)c2)c1=O,i
CC(C)c1cc(C(=O)N2CCN(C)C(c3ccccc3)C2)n[nH]1 (configuration not stated),i
COc1ccc(-c2nnc3n2C2(CCCC2)Cc2cc(OC)c(OC)cc2-3)cc1,i
O=C(O)c1cc(-c2ccccc2)c(C(F)(F)F)s1,i
Cc1nn(C)c(C)c1CCC(=O)NCc1cnn2ccccc12,i
CN1CCC2(C=C(C(=O)NC3CC3)c3ccccc32)CC1,i
Cc1cc(C)n(Cc2nc(-c3ccc(NC(=O)Cc4ccccc4F)cc3)oc2C)n1,i
Cc1ccc(-c2cc3c(=O)n(Cc4nc(-c5cccc(Cl)c5)oc4C)ccn3n2)cc1C,i
SMILES,Tgondii IFNg
Cc1cnn(Cc2nc(-c3ccc(NC(=O)c4cc(F)cc(F)c4)cc3)oc2C)c1,i
CC[C@H](CO)Nc1nc(NCc2ccc(-c3ccccn3)cc2)c2ncn(C(C)C)c2n1,-79
O=C(COc1ccc(F)cc1)N1CCC2(CC1)Nc1ccc(Cl)cc1-n1cccc12,-115
CCc1nc(OCC(=O)NCc2ccc(C)cc2)c2ccccc2n1,i
Cc1ccc2cc(C3CC(c4ccc(Br)cc4)=NN3)c(Cl)nc2c1 (configuration not stated),i
O=C(c1ccncc1)N1CCc2c([nH]c3ccccc23)C1c1ccccc1 (configuration not stated),i
COc1cc2ncnc(Nc3ccc(O)c(Br)c3)c2cc1OC,-74
CCOc1cccc(CNc2c(C(=O)OC)c(=O)[nH]c3c(Cl)cccc23)c1,-82
CC(=O)Nc1ccc(C(=O)N(c2cc(C)cc(C)c2)C2(C(=O)NCc3ccccc3)CCN(C(C)=O)CC2)cc1,i
COc1ccc(CC2(CO)CCN(Cc3cn(C)c4ccccc34)CC2)cc1,i
Cc1ccc(NC(=O)C(=O)NCCc2csc(-c3ccc(F)cc3)n2)cc1Cl,i
Cc1nc2nnc3ccc(C(=O)N(C)C)cc3c2n1-c1ccccc1,i
CC(C)c1nccc(CN2CCN(S(=O)(=O)c3ccccc3)CC2)n1,i
O=S(=O)(NCCc1csc(-c2ccc(F)cc2)n1)c1ccc2c(c1)OCCO2,i
CC(C)n1nc2c(cc1=O)CN(C(=O)c1ccc3c(c1)OCO3)CC2,-80
CC(C)N1CCN(C)C2(CCN(C(=O)c3csnn3)CC2)C1=O,i
CCc1c(C)[nH]n2c(=O)cc(COc3ccccc3)nc12,i
Cc1ccc(NC(=O)Cn2c(=O)ccc3cc(S(=O)(=O)N4CCC(C)CC4)ccc32)cc1Cl,-93
CC(C)N1C2CCN(Cc3nccs3)CC2C[C@H]1Cn1cncn1 (some centres not stated),i
O=C(Oc1ccc(Oc2ccccc2)cc1)N1CCC(OC(=O)n2ccnc2)CC1,-97.2
Cc1ccc(/C=N/NC(=O)c2ccccc2Oc2ccccc2)o1,i
C/C=C/c1ccc2c(c1)O[C@H](CN(C)C(=O)Nc1ccc(OC)cc1)[C@H](C)CN([C@@H](C)CO)S2(=O)=O,i
Cc1cnc(N2CCC3(CCC(CC(=O)N4CC=CC4)CC3)CC2)nc1,i
Cc1cccc(COc2cccnc2N)c1,i
CCC(NC(=O)C(C)C)C1=CCCN(Cc2ncccn2)C1 (configuration not stated),i
SMILES,Tgondii IFNg
CC(C)n1cnnc1CN(C)C(=O)C1CC2(CCNCC2)CN1 (configuration not stated),i
CC1(CNC(=O)CNS(=O)(=O)c2ccc3c(c2)OCCCO3)COC1,i
Cc1nn(-c2ccccc2)c(Cl)c1C(=O)Oc1ccc(OCc2ccccc2)cc1,-97
Fc1ccc(CNc2nc(-c3nnc(-c4ccccc4)o3)nc3ccccc23)cc1,i
CN(Cc1nc2ccccc2[nH]1)C(=O)CCNC(=O)c1ccc(F)cc1,i
CN1C/C=C/CCOc2cccc(c2)-c2ccnc(n2)Nc2cccc(c2)C1,-84.2
CC(C)(C)C(=O)Nc1cc(C(F)(F)F)ccc1N1CCC(C(F)(F)F)CC1,-97.1
CSc1cccc(NC(=O)N2CCc3nc(-c4ccc(C)cc4)sc3C2)c1,i
COc1cccc(CC2CC(c3ccccc3)=NO2)c1OCc1c(Cl)cccc1Cl (configuration not stated),-96
Cn1cc(C(=O)N2CC[C@H]3[C@H]2CCN3Cc2ccsc2)cn1,i
CCOCc1ncn2c1CN(C(=O)c1cc(C)oc1C)CC2,i
Cc1ccc(CN2CCC3(CC2)C(=O)N(C)CCN3CC2CC2)o1,i
COC(=O)c1sccc1NC(=O)c1ccc(Oc2cc(Cl)cc(Cl)c2)o1,i
O=S(=O)(c1ccccc1Cl)N1CCc2nc(-c3ccccc3)sc2C1,i
Cc1cnn(Cc2nc(-c3ccc(NC(=O)c4cccc(Cl)c4)cc3)oc2C)c1,i
O=c1[nH]nc(CCn2ccnc2-c2ccc(-n3ccnc3)cc2)[nH]1,i
NS(=O)(=O)c1ccc2c(c1)CCN2C(=O)Cc1csc(-c2ccccc2)n1,i
CC1CCN(c2ncnc3c2cnn3CC(=O)NCc2ccccc2)CC1,-101
O=S1(=O)c2ccccc2O[C@H]2CCN(Cc3ccc(Cl)cc3)CC[C@H]2N1CC1CC1,-88.9
Cn1cc(N2CC3(CCN(C(=O)c4ccc[nH]4)C3)CC2=O)cn1 (configuration not stated),i
COc1ccc(NC2COC3(CCN(Cc4ccsc4)C3)C2)cc1 (configuration not stated),i
C[C@H](NC(=O)C[C@H]1CC[C@H]2[C@@H](COc3ccc(NS(=O)(=O)c4ccc(Cl)cc4)cc3C(=O)N2C)O1)c1ccccc1,i
